Article PMC5540273 (PLoS ONE, 2017)

Tests used:
Settings in all cases: concentration: 1 μM, replicates: in singlicate; n = 1
NEK4 = system: NEK4
NEK5 = system: NEK5
NEK6 = system: NEK6
NEK7 = system: NEK7
NEK9 = system: NEK9
NIK = system: T1, NIK
T1 construct: gene MAP3K14

NIM1 = system: T2, NIM1
T2 construct: gene MGC42105

NLK = system: NLK
OSR1 = system: T3, OSR1
T3 construct: gene OXSR1

PAK1 = system: PAK1
PAK2 = system: PAK2
PAK3 = system: PAK3
PAK4 = system: PAK4
PAK6 = system: PAK6
PAK7 = system: PAK7
PCTK1 = system: T4, PCTK1
T4 construct: gene CDK16

PCTK2 = system: T5, PCTK2
T5 construct: gene CDK17

PCTK3 = system: T6, PCTK3
T6 construct: gene CDK18

PDGFRA = system: PDGFRA
PDGFRB = system: PDGFRB
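Note: KINOMEscan kinase panel screen.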

SMILES | %Inh (NEK4) [%] | %Inh (NEK5) [%] | %Inh (NEK6) [%] | %Inh (NEK7) [%] | %Inh (NEK9) [%] | %Inh (NIK) [%] | %Inh (NIM1) [%] | %Inh (NLK) [%] | %Inh (OSR1) [%] | %Inh (PAK1) [%] | %Inh (PAK2) [%] | %Inh (PAK3) [%] | %Inh (PAK4) [%] | %Inh (PAK6) [%] | %Inh (PAK7) [%] | %Inh (PCTK1) [%] | %Inh (PCTK2) [%] | %Inh (PCTK3) [%] | %Inh (PDGFRA) [%] | %Inh (PDGFRB) [%]
COc1cc2ncn(-c3cc(OCCCc4ccccc4)c(C(N)=O)s3)c2cc1OC [GSK205189] | 0 | 0 | 0 | 0 | 6 | 0 | 0 | 0 | 2 | 36 | 26 | 6 | 0 | 0 | 0 | 0 | 0 | 19 | 0 | 25
COc1cc2ncn(-c3cc(OCc4ccncc4)c(C(N)=O)s3)c2cc1OC [GSK336313] | 0 | 23 | 0 | 0 | 15 | 0 | 0 | 11 | 31 | 16 | 3 | 0 | 0 | 4 | 0 | 9 | 0 | 18 | 0 | 27
CN(C)c1cc(-c2ccc3c(N)n[nH]c3c2)nc(N)n1 [GSK2219329] | 0 | 2 | 0 | 0 | 0 | 0 | 21 | 1 | 0 | 9 | 0 | 0 | 0 | 0 | 15 | 0 | 0 | 0 | 0 | 9
CCc1nc(-c2cccc(C)c2)c(-c2ccncc2)s1 | 0 | 0 | 3 | 0 | 0 | 0 | 0 | 81 | 0 | 28 | 16 | 0 | 15 | 3 | 0 | 0 | 1 | 2 | 0 | 70
COc1cc2nccc(Nc3cccc(Oc4ccccc4)c3)c2cc1OC.Cl [GW284543] | 3 | 0 | 0 | 11 | 27 | 37 | 19 | 24 | 4 | 0 | 0 | 0 | 0 | 0 | 4 | 4 | 0 | 2 | 22 | 26
COc1ccc(-c2coc3ccc(-c4nnc(SCc5cccc(C#N)c5)o4)cc23)cc1 | 3 | 0 | 16 | 0 | 0 | 2 | 5 | 0 | 0 | 18 | 34 | 0 | 14 | 19 | 15 | 0 | 0 | 2 | 20 | 10
Cc1nnc(-c2ccc(C)c(-c3ccc(C(=O)O)cc3)c2)o1 [GW608005] | 14 | 2 | 0 | 5 | 2 | 26 | 13 | 0 | 2 | 8 | 9 | 0 | 0 | 0 | 0 | 0 | 0 | 2 | 0 | 4
CCC(=O)c1c(-c2ccccc2)c2cc(Cl)ccc2c(=O)n1Cc1ccc(C(=O)O)cc1 | 0 | 0 | 0 | 0 | 0 | 0 | 0 | 0 | 0 | 0 | 0 | 0 | 0 | 0 | 0 | 0 | 0 | 0 | 19 | 58
Cc1nn2c(=O)cc(N3CCOCC3)nc2n1Cc1cccc(Cl)c1Cl [GSK2342769] | 9 | 0 | 0 | 0 | 0 | 0 | 12 | 0 | 8 | 9 | 2 | 0 | 0 | 0 | 0 | 4 | 0 | 15 | 0 | 16
O=C(Nc1n[nH]c2nc(-c3ccccc3)c(Br)cc12)C1CC1 [SB-708998] | 3 | 2 | 0 | 0 | 3 | 31 | 9 | 33 | 11 | 10 | 10 | 9 | 0 | 0 | 0 | 0 | 0 | 0 | 20 | 93.7
O=C(Nc1n[nH]c2cc(-c3ccccc3F)ccc12)C1CC1 [SB-733371] | 0 | 0 | 0 | 11 | 0 | 0 | 0 | 15 | 0 | 0 | 0 | 0 | 0 | 0 | 9 | 0 | 9 | 0 | 16 | 46
CCC(=O)c1c(-c2ccccc2)c2cc(Cl)ccc2c(=O)n1Cc1cc(S(C)(=O)=O)n(CCC(C)(C)O)n1 | 0 | 17 | 14 | 1 | 0 | 0 | 0 | 0 | 0 | 20 | 8 | 21 | 6 | 0 | 2 | 29 | 21 | 13 | 0 | 0
C[C@@H]1CC[C@H](C(=O)NC2CCCCC2)CN1c1cc(-c2ccc3c(N)n[nH]c3c2)nc(N)n1 [GSK2291363] | 18 | 22 | 26 | 0 | 25 | 32 | 14 | 7 | 17 | 15 | 17 | 0 | 0 | 3 | 17 | 2 | 10 | 32 | 0 | 34
COc1cc(Nc2ccnc3ccc(C(F)(F)F)cc23)cc(OC)c1OC [GW577382] | 5 | 13 | 2 | 3 | 13 | 0 | 85 | 73 | 14 | 0 | 0 | 31 | 4 | 0 | 7 | 0 | 0 | 7 | 0 | 36
O=C(Nc1ccc2c(c1)OCO2)NC1CCN(c2ccnc(NCc3ccc(F)cc3)n2)CC1 [GSK1379859] | 23 | 17 | 0 | 0 | 11 | 12 | 0 | 11 | 3 | 0 | 0 | 14 | 0 | 0 | 0 | 0 | 0 | 0 | 0 | 12
